Vaccinia Venus: inhibitors of vaccinia virus (Venus reporter) | Vaccinia virus Venus reporter expression, fluorescence | Potency, µM (series often up to 36.5 µM), inactives show at the top dose activity change, negative = inhibition, most hits filed as inhibitors | hit rate 0.46% among 330,000 | AID 720580; calls by dose curve; tested in A549 cells; further: nearly all actives have a fitted effect of over 30% in size
AMA1-RON2 inh: disrupts binding of P. falciparum AMA1 to RON2. hit rate 0.2% among 360,000. Potency, µM (doses to about 58.2 µM), without a hit: at the top dose activity change, negative = inhibition, actives largely listed as inhibitors. AlphaScreen AMA1-biotinylated RON2 peptide binding;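 further: 0% = vehicle wells and -100% = peptide control; nearly all actives have a fitted effect of over 45% in size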
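AMA1 (3D7) with his tag at 25 nM final met compounds first, then biotinylated RON2 peptide at 25 nM; detection used donor plus acceptor beads, 10 µg/mL apiece, read by AlphaScreen after 30 min at room temperature.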
Pf growth 48h: P. falciparum growth inhibition at 48 hours (one generation). Potency, µM (titrated, usually from 28.7 µM), for the others: at the top dose activity change, negative = inhibition, hits mostly inhibitors. hit rate 5.9% among 310,000. AID 504832. P. falciparum luciferase growth in erythrocytes, 48 h
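Luciferase-expressing parasites in RBCs, 2% Hct / 0.1% parasitemia final; RPMI 1640 + 0.5% Albumax; 37 C, 5% CO2, one generation; luminescence read-out, lower signal = inhibition.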
Vaccinia mCherry: vaccinia inhibition (mCherry reporter); Vaccinia virus mCherry reporter infection, fluorescence; Potency, µM (doses to about 36.5 µM), without a hit: top-dose activity change, negative = inhibition, usual class: inhibitors; hit rate 0.63% among 310,000; AID 720579; calls by dose curve; tested in A549 cells; further: nearly all actives have a fitted effect of over 35% in size
Pf growth 96h: P. falciparum growth inhibition at 96 hours; P. falciparum luciferase reporter growth, 96 h; Potency, µM (series often up to 28.7 µM), without a hit: top-dose activity change, negative = inhibition, hits mostly inhibitors; hit rate 6.9% among 320,000
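P. falciparum expressing integrated firefly luciferase, in erythrocytes at 2% hematocrit, 0.05% parasitemia, incubated with compounds 96 h at 37 C, 5% CO2. Growth inhibition read as loss of luminescence; two-generation exposure targets delayed-death apicoplast inhibitors.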
Starred values were filed as active, the others as inactive; i = inactive; ? = inconclusive; / = not tested or not shown; [ ] = dose if it differs, or a comment. This is a sample that favours compounds with a hit; in the whole collection about 8.7% have one here. Unless noted, the call rests on the fitted dose curve; in most records, active means well fitted curve in the direction sought with a large enough effect; inconclusive means small, poorly fitted or top-dose-only effect, or another doubt; inactive means no such curve, though single readings can be large; an effect the other way counts as inactive or inconclusive. Unless noted, on the % scale 0 is the no-effect control and ±100 the full control effect; potency means the concentration at half of the fitted maximal effect.

SMILES	Vaccinia Venus	AMA1-RON2 inh	Pf growth 48h	Vaccinia mCherry	Pf growth 96h
CC(c1ccccc1)n1c(N2CCNCC2)nc2c1c(=O)[nH]c(=O)n2C (stereo not given)	/	16.5%	8.28µM*	/	11.6%
CC(C)N(c1ccccc1)c1ccc(NC(=O)CCl)cc1	/	0.0%	10.4µM*	/	10.4µM*
CCN1CCN(c2cc(C)c3cc(NC(=S)NCCN(C)C)ccc3n2)CC1	-29.9%	8.4%	?	-28.5%	70.0%
COc1cccc(NC(=O)c2c(C)oc3nc(C)nc(N4CCCC4)c23)c1	-7.0%	/	/	i	/
CN(C)S(=O)(=O)c1ccc2c(c1)N(CC(=O)Nc1ccc(OC(F)(F)F)cc1)C(=O)CS2	-8.8%	/	/	-23.4%	/
COc1ccccc1C1CCN(C(=O)c2ccco2)CC1	6.5%	-14.2%	5.1%	i	-16.9%
Cc1ccc(NC(=S)NCCSc2ccc(Cl)cc2)cc1	-1.1%	21.3%	11.7µM*	0.4%	?
COc1ccc(-c2c[n+]3c(n2-c2ccccc2)SCC3)cc1OC	5.0%	-5.8%	1.31µM*	i	?
Cc1noc(Cn2c(=O)c3ccccc3n(CC(=O)Nc3ccc(F)cc3F)c2=O)n1	-5.4%	/	/	-17.7%	/
CN(C)CCN(C(=O)/C=C/c1cccs1)c1nc2c(F)cc(F)cc2s1	?	?	11.7µM*	-19.5%	?
Cc1ccc(-c2onc(C)c2C)cc1S(=O)(=O)NC1CCC(C)CC1 (stereo not given)	-20.7%	/	/	-20.0%	/
COc1ccc(C(=O)Oc2cccc(Nc3ncnc4ccccc34)c2)cc1OC	-24.3%	-23.3%	11.9%	?	2.33µM*
CCOc1cccc2cc(-c3nc4ccc(C(=O)O)cc4[nH]3)c(=O)oc12	-7.5%	/	127.8%	0.5%	316.7%
COc1ccc(NC(=O)CN(C)C(=O)c2cn(-c3ccccc3)nc2-c2ccc(Cl)cc2)cc1	?	-20.1%	10.4µM*	-25.5%	?
Cc1cccc(NC(=O)CN2C(=S)NC(C)(C)CC2C)c1 (stereo not given)	-12.0%	0.2%	-3.1%	-5.1%	10.4µM*
Cc1cc(C)n(-c2ccc(NC(=O)C3CCN(Cc4ccc(C)o4)CC3)cc2)n1	/	3.0%	13.1µM*	/	14.7µM*
Cc1cccc(OCCOCCn2c(-c3ccc(Cl)cc3)nc3ccccc3c2=O)c1C	9.7%	/	/	-4.2%	/
COC(=O)[C@@H]1CCCN1C(=O)c1c(OC)cc(=O)n2c1CCN(Cc1ccc(C)o1)CC2	-13.9%	/	/	-18.2%	/
COc1ccc(-c2cc(C(F)(F)F)n3nc(C(=O)Nc4cccc(Cl)c4Cl)cc3n2)cc1OC	-2.4%	/	/	0.6%	/
O=C(C[n+]1ccccc1Cl)c1ccc2ccccc2c1	-10.4%	/	/	i	/
COc1ccc(NC(=O)CCCn2c(=O)[nH]c3ccccc3c2=O)cc1	/	-8.5%	2.33µM*	/	-1.4%
CCCOc1ccc(C(=O)Nc2cccc(-c3nc4ccccc4[nH]3)c2)cc1	-20.8%	/	/	18.1%	/
COc1cc(C)c(Cc2cnc(N)nc2N)cc1OC	-17.5%	/	3.79µM*	-7.9%	2.69µM*
CC(=O)c1ccc(F)c(-c2cc(C)cc3c2OC(CNC(=O)C2CCCCN2C)C3)c1 (stereo not given)	-7.3%	/	/	-20.8%	/
CC1(C)CC(=O)C=C(c2ccc(Oc3ccccc3)cc2)C1	-9.8%	0.2%	16.7%	-5.3%	?
SMILES	Vaccinia Venus	AMA1-RON2 inh	Pf growth 48h	Vaccinia mCherry	Pf growth 96h
COc1ccc(-c2cc(C(=O)Nc3ccc(NC(C)=O)cc3)[nH]n2)c(C)c1	8.1%	-16.1%	/	2.0%	/
CCOc1ccc(-c2[nH]ncc2-c2ccc(Cl)cc2)c(O)c1	/	105.8%	8.28µM*	/	3.29µM*
Cc1ccc(-c2noc(-c3nnn(CC(=O)Nc4cc(Cl)ccc4C)c3N)n2)cc1	-4.7%	/	/	-6.4%	/
O=C(CSc1nnc(-c2cccs2)n1-c1ccccc1)N1CCCC1	/	-2.0%	1.5%	/	9.28µM*
CCC(CC)C(=O)Nc1ccc2nc(SCC(=O)N3c4ccccc4CC3C)sc2c1 (stereo not given)	-2.3%	/	/	-14.9%	/
Cc1ccc(N(C)C(=O)c2noc3c2CCCCC3)cc1C	-15.0%	/	/	-2.0%	/
COc1ccc(C2C(C(=O)c3ccccc3)N3c4ccccc4C=CC3C2[N+](=O)[O-])cc1 (stereo not given)	74.5%	3.4%	?	-1.0%	9.28µM*
Cc1ccc2[nH]c(=O)c(CN(CCO)Cc3nnnn3CCc3ccccc3)cc2c1	0.9%	-3.0%	7.7%	/	8.28µM*
CCCCN(C)C(=O)CN1C(=O)CCn2nc(-c3cn(C)c4ccccc34)cc21	-10.2%	/	/	-12.4%	/
CN(c1ccccc1)S(=O)(=O)c1cccc(NC(=O)c2cccc(C#N)c2)c1	/	2.8%	13.1µM*	/	?
Cc1ccsc1CN(C(=O)c1ccc(Br)cc1)C1CCS(=O)(=O)C1 (stereo not given)	-6.8%	/	/	-4.6%	/
Cc1ccccc1N1CCN(C(=O)c2ccc(Oc3ccc(C(F)(F)F)cn3)cc2)CC1	/	17.2%	9.28µM*	/	13.1µM*
CC1=NCCN1CCNC(=O)Nc1cc(C)cc(C)c1	-9.5%	2.9%	1.7%	i	16.9%
COc1ccc(NC(=O)C2C3CCC4C(CCC32)C4(Cl)Cl)cc1 (stereo not given)	-5.0%	2.0%	3.5%	-14.1%	5.22µM*
O=C(CCNS(=O)(=O)c1ccc(OC(F)(F)F)cc1)NCCc1c[nH]c2ccccc12	-14.7%	0.8%	?	-6.6%	10.4µM*
CCc1nc(CNC(=O)C2CCC(=O)N(CCc3cccc(F)c3)C2)no1 (stereo not given)	-7.2%	4.9%	20.4%	i	?
COC(=O)CSc1nnc(CSc2nc(C)cc(C)n2)n1Cc1ccco1	/	5.4%	20.4%	/	/
CC(C)(C)c1ccc(C(=O)Nc2cccc3ncccc23)cc1	-8.1%	-5.5%	?	i	?
Cc1ccccc1C(=O)c1cccn1CC(=O)NCC1CCCO1 (stereo not given)	-11.8%	5.0%	-2.4%	/	10.4µM*
Cc1cc(N=Nc2ccc(Cl)cc2)cc(CN2CCOCC2)c1O	-19.1%	?	4.65µM*	-10.4%	2.33µM*
C/C=C/C(=O)Nc1cccc(C2=NOC3(C2)C[C@@H](C(N)=O)N(C(=O)C(c2ccccc2)c2ccccc2)C3)c1 (stereo not given in full)	-29.5%	0.0%	11.7µM*	-5.3%	13.1µM*
C/C=C\C(=O)Nc1cccc(C2=NOC3(C2)C[C@@H](C(N)=O)N(C(=O)c2ccccc2)C3)c1 (stereo not given in full)	-8.9%	-11.6%	?	-13.3%	?
Cc1ccc2cc(/C=N/NC(=O)c3ccc(F)cc3)c(Cl)nc2c1	1.0%	9.1%	10.2%	-14.3%	23.8%
CCOc1ccccc1NC(=O)c1cccc(S(=O)(=O)N(Cc2ccccc2)c2ccccc2OC)c1	-12.1%	-8.3%	0.0%	-13.6%	2.62µM*
Cc1ccc(C)c(NC(=O)Cn2cnc3nc4c(cc3c2=O)CCCC4)c1	-8.8%[7.34 µM]	/	/	-12.9%[7.34 µM]	/

Source: PubChem BioAssay
